High-throughput results (PubChem)
This is a sample that favours compounds with a hit; in the whole collection about 2.9% have one here.
CF NFkB block: blocks PAF-induced NF-kB reporter in cystic fibrosis cells; KKLEB NF-kB-GFP reporter, GFP fluorescence overnight; inhibition, % at 5 µM; hit rate 0.86% among 360,000;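 active = at least 50% inhibition at 5 µM, scaled per plate between neutral and stimulator controls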;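 also: PAF is a Pseudomonas aeruginosa culture filtrate used as stimulus; plate controls were PAF-stimulated DMSO wells for no effect and unstimulated DMSO wells for full effect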
Shn3 inh set2: Schnurri-3 reporter inhibition in Clone20 osteoblasts | Clone20 osteoblast Shn3 3'UTR firefly luciferase, 24 h | inhibition, % at 12.5 µM | hit rate 0.52% among 360,000 | AID 588674;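 active = mean inhibition of at least 75% with every replicate also reaching 75%; inconclusive = mean inhibition at least 75% but some replicate below; inactive = mean inhibition below 75%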;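 also: 0% = median of neutral control wells and 100% = pilot-screen positive control compound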
LMP1 NFkB inh: Epstein-Barr LMP1 NF-kappaB reporter inhibition; hit rate 0.69% among 350,000; inhibition, % at 12.5 µM; LMP1-induced NF-kappaB luciferase reporter cells, luminescence; in the data active = inhibition above about 41%; inconclusive = no clear call, values can overlap the other calls;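 also: 0% = neutral control wells and 100% = reference inhibitor control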
KKLEB tox: reduces viability of KKLEB cystic fibrosis airway cells; KKLEB CF airway cells viability, ATPlite luminescence, overnight; stronger effect = lower value; cells stimulated with P. aeruginosa culture filtrate; activity change (cytotoxicity), % at 5 µM; hit rate 0.36% among 360,000;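 active = corrected activity change at or below -50% at 5 µM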
Peg3 prom inh: Peg3 promoter activity inhibition; HeLa PEG-Prom luciferase reporter, luminescence, overnight; inhibition, % at 20 µM; hit rate 1.7% among 360,000;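 active = inhibition of at least 50% at 20 µM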
HIF-2a inh: inhibitors of HIF-2a; inhibition, % at 18.8 µM; hit rate 0.72% among 360,000; 786-0 RCC cells HIF-2a reporter, luciferase luminescence, overnight;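 active = inhibition of the luminescence signal of 40% or more relative to plate controls, in a single-dose primary screen at 18.75 µM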
An asterisk follows results filed as active; ? = inconclusive; . = no result shown; ! = not confirmed by another sample.

SMILES | CF NFkB block | Shn3 inh set2 | LMP1 NFkB inh | KKLEB tox | Peg3 prom inh | HIF-2a inh
Oc1ccc(N=C/C=C/c2cccc(Br)c2)cc1-c1nc2ccccc2s1 | -20 | -48 | -32 | -1 | 67* | -129
CCOc1ccc(OCCCC(=O)N2CCN(S(=O)(=O)c3ccccc3C#N)CC2)cc1 | 4 | 5 | 6 | -3 | 6 | -1
COc1cc(NC(=O)C2=C(N3CCOCC3)/C(=C\c3ccc(Cl)cc3Cl)CC2)cc(OC)c1OC | 50 | 22 | 20 | -65* | 24 | 19
O=C(CCC(=O)Nc1ccc(Cl)cc1Cl)N/N=C/c1ccc([N+](=O)[O-])o1 | -14 | 26 | . | 8 | 57* | -28
CCN1CCN(C(=O)C(=O)c2cn(CC(=O)N(CC)CC)c3ccccc23)CC1 | 6 | 3 | 5 | -7 | 63* | 5
COc1ccccc1C(=O)/C=C/c1ccc(N2CCCCC2)c([N+](=O)[O-])c1 | -2 | -15 | -11 | -34 | 105* | 44*
O=C(CSc1nnc(NC(=O)c2cccc(F)c2)s1)NCC1CCCO1 (stereo unspecified) | 26 | -21 | -3 | -12 | -30 | -44
COc1ccc(/C=C/C(=O)c2ccccc2)c(OC)c1 | 1 | -43 | -8 | 11 | -254 | -226
O=C(O)c1ccc(/C=N/NC(=O)c2ccc(NS(=O)(=O)c3cccs3)cc2)cc1 | 31 | -22 | 6 | 6 | -1 | 14
COc1ccc2c(c1)[nH]c1c(=O)n(/N=C/c3ccc(OC)c(CN4CCCC4)c3)cnc12 | 1 | -9 | 1 | 5 | -23 | -30
O=c1[nH]c(=O)n(Cc2ccco2)c2c1C(C(F)(F)F)(C(F)(F)F)N=C(CCc1ccccc1)N2 | 7 | 28 | -3 | -39 | 55* | 29
O=C(C1CC1)N1N=C(c2ccccc2)CC1(O)C(F)(F)C(F)(F)F (stereo unspecified) | -16 | 9 | -5 | -8 | -3 | 13
Clc1ccc(Cn2ncc3c(N4CCCCC4)ncnc32)cc1 | 6 | . | -5 | 3 | -21 | -37
C[N+]1(C)CCC(OC(=O)C(O)(c2ccccc2)C2CCCC2)C1 (stereo unspecified) | -10 | -8 | -6 | 9 | -14 | 3
COc1ccc(C(=O)NNC(=O)c2cccc(S(=O)(=O)N3CCOCC3)c2)cc1 | -4 | 96* | -2 | 12 | 6 | 5
CCOC(=O)N1CCC(Nc2c(NCCCN3CCN(C4CCCCC4)CC3)c(=O)c2=O)CC1 | -6 | -17 | -5 | 7 | -20 | 14
O=C1Nc2cc(C(=O)NCCCN3CCOCC3)ccc2S/C1=C/c1ccccc1F | 12 | -15 | 1 | -8 | 16 | -3
COc1ccc2nc(NC(=O)C3CCN(S(=O)(=O)c4cccc5nsnc45)CC3)sc2c1 | 44 | 58 | 28 | -6 | 81* | 18
O=C(Nc1nc2cc3c(cc2s1)OCCO3)c1ccc([N+](=O)[O-])o1 | 83* | -15 | -3 | -44 | 49 | -197
O=C(NC(=S)NNC(=O)c1ccccc1F)c1cccnc1 | 10 | 2 | . | -5 | 3 | 6
O=C(/C=C\c1ccc(-c2ccccc2)o1)c1ccccc1 | 6 | 60 | -14 | -10 | 80* | -166
CCOC(=O)C(=CNc1ccc2c(c1)CCN2C(C)=O)C(=O)OCC | 6 | -53 | 49* | 0 | -61 | -136
CC(C)(C)NC(=O)NC(=O)CN1CCN(c2ccc(O)cc2)CC1 | -13 | 87* | -4 | 5 | 18 | 7
O=C(/C=C/c1ccc([N+](=O)[O-])cc1)NCc1ccccn1 | 0 | -20 | 4 | -6 | 18 | 11
COc1ccc(-c2nn(-c3ccccc3)cc2/C=N/N=C(N)N)cc1OC | 12 | -1 | -1 | -14 | 104* | 15
SMILES | CF NFkB block | Shn3 inh set2 | LMP1 NFkB inh | KKLEB tox | Peg3 prom inh | HIF-2a inh
Cc1ccc(Cn2c(=N)n(CC(=O)c3ccc([N+](=O)[O-])cc3)c3ccccc32)cc1 | 36 | 9 | -1 | -61* | 102* | 8
COc1cc(OC)c(C(=O)C=Cc2ccc(OC)c(OC)c2)c(OC)c1 | 35 | -12 | 5 | -13 | 16 | 37
COc1ccc(C)cc1NC(=O)NC1CCCc2ccccc21 (stereo unspecified) | 11 | 12 | 4 | 2 | 55* | 11
CCCCCCCCn1c2c(c(=N)c3ccccc31)CCC2 | 34 | 91* | 8 | -26 | 86* | 4
COc1ccc(N2CCN(c3ncnc4c3[nH]c3ccccc34)CC2)cc1 | -14 | 81 | 48* | 5 | 29 | -2
Cc1cccc(NC(=O)CNC(=O)CSc2ncccn2)c1C | 13 | -48 | 13 | -5 | 1 | 2
C=CCn1c(C)cc(C(=O)CN2NS(=O)(=O)c3ccccc3C2=O)c1C | 12 | -61 | -27 | -12 | -159 | -245
Oc1ccc(CN2CCN(Cc3ccccc3)CC2)c2cccnc12 | -10 | 35 | -4 | -4 | -25 | 14
CCN1CCN(c2ccc(S(=O)(=O)N3CCCCC3)cc2NC(=O)c2ccc([N+](=O)[O-])s2)CC1 | 29 | 55 | 1 | 2 | 64* | 27
